From ChEMBL document CHEMBL1961873, “Compounds: GSK PKIS; Assays: Nanosyn kinase panel” (2012)

Experiments:
[1] = target: T1, Serine/threonine-protein kinase TBK1 (Homo sapiens) (UniProt Q9UHD2); settings: at 1 µM;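 note: values are mean inhibition of TBK1, screened as part of the GSK published kinase inhibitor set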
T1 sequence (whole entry): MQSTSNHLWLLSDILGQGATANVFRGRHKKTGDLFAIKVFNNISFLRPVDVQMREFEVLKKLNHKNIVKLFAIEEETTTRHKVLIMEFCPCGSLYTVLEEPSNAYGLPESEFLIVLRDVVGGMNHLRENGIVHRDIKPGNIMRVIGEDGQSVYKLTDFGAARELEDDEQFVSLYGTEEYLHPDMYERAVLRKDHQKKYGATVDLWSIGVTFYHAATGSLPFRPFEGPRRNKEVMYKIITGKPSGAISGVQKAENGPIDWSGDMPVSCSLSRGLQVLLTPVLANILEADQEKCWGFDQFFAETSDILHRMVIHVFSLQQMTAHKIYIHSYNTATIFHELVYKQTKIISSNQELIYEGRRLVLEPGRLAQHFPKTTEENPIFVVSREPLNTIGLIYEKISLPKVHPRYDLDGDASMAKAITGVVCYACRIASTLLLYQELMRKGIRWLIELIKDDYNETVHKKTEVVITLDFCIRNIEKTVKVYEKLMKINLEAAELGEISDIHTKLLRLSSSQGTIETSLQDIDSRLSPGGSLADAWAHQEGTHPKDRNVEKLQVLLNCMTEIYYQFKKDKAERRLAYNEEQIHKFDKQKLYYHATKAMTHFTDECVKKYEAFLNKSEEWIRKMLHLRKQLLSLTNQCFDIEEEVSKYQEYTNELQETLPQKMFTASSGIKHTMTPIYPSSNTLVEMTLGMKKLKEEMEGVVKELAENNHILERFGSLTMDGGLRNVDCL

[2] = target: T2, Testis-specific serine/threonine-protein kinase 1 (Homo sapiens) (UniProt Q9BXA7); settings: at 0.1 µM
T2 sequence (whole entry): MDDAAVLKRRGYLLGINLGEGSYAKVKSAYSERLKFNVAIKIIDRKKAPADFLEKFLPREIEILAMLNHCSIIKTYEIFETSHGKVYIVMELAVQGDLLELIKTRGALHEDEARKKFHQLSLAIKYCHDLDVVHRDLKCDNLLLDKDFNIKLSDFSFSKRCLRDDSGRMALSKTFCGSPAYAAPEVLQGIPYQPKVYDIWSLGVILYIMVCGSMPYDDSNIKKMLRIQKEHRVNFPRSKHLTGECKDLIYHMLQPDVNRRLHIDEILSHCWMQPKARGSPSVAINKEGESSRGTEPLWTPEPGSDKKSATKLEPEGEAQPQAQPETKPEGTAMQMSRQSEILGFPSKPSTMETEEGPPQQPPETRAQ

[3] = target: T2, Testis-specific serine/threonine-protein kinase 1 (Homo sapiens); settings: at 1 µM
[4] = target: T3, Testis-specific serine/threonine-protein kinase 2 (Homo sapiens) (UniProt Q96PF2); settings: at 0.1 µM
T3 sequence (whole entry): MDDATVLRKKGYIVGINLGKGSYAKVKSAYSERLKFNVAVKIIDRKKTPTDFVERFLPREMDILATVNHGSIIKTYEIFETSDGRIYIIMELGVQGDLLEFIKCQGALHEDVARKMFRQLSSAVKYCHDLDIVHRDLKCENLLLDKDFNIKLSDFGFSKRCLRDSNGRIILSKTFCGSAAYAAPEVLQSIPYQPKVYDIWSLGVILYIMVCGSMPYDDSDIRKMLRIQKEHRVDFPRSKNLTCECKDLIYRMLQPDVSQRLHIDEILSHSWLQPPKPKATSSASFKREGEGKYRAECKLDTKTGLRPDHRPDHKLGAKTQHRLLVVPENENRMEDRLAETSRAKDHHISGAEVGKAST

[5] = target: T3, Testis-specific serine/threonine-protein kinase 2 (Homo sapiens); settings: at 1 µM
[6] = target: Casein kinase I isoform alpha (Homo sapiens) (UniProt P48729); settings: at 0.1 µM
[7] = target: Casein kinase I isoform alpha (Homo sapiens) (UniProt P48729); settings: at 1 µM
[8] = target: Casein kinase I isoform gamma-1 (Homo sapiens) (UniProt Q9HCP0); settings: at 0.1 µM
[9] = target: Casein kinase I isoform gamma-1 (Homo sapiens) (UniProt Q9HCP0); settings: at 1 µM
[10] = target: Casein kinase I isoform gamma-2 (Homo sapiens) (UniProt P78368); settings: at 0.1 µM;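 note: values are mean inhibition figures reported as part of the GSK PKIS dataset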
Chain of Casein kinase I isoform gamma-2 (Homo sapiens) (P78368 whole entry, looked up, canonical isoform): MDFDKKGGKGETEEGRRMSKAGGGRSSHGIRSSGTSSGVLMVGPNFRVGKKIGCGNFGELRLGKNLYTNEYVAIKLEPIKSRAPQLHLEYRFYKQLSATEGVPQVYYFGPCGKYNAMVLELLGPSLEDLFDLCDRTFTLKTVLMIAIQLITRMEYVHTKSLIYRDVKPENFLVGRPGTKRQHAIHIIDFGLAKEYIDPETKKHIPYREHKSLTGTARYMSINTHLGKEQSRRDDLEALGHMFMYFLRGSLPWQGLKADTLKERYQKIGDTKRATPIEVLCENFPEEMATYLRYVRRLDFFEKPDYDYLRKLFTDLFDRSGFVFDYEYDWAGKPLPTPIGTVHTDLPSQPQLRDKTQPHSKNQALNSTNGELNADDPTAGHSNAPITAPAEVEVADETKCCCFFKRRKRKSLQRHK

Chain of Casein kinase I isoform gamma-1 (Homo sapiens) (Q9HCP0 whole entry, looked up, canonical isoform): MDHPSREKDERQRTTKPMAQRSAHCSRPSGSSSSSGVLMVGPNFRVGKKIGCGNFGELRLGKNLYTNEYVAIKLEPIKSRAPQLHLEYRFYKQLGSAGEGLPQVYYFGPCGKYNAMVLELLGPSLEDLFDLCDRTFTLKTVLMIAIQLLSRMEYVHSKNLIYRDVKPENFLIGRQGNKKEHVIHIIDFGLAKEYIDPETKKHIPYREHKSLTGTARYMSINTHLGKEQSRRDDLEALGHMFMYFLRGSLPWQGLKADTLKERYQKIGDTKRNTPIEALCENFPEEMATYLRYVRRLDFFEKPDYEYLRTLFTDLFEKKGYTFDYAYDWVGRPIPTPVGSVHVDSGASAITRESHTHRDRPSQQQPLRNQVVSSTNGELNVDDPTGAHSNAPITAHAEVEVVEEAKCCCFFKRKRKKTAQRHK
Chain of Casein kinase I isoform alpha (Homo sapiens) (P48729 2-337 limits assumed): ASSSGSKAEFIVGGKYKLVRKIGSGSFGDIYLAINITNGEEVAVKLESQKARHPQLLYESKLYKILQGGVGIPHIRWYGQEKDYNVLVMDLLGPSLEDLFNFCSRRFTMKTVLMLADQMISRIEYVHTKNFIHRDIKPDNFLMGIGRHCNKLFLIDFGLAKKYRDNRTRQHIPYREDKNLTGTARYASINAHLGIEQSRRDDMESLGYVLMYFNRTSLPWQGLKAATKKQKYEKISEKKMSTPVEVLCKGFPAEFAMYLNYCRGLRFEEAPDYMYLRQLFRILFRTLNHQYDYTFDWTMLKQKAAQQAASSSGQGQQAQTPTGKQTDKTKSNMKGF

Structure (SMILES)	inhibition [1] [%]	inhibition [2] [%]	inhibition [3] [%]	inhibition [4] [%]	inhibition [5] [%]	inhibition [6] [%]	inhibition [7] [%]	inhibition [8] [%]	inhibition [9] [%]	inhibition [10] [%]
CCn1c(-c2nonc2N)nc2c(C#CC(C)(C)O)ncc(OC[C@@H]3CCCN3)c21	41.2	20.6	70.4	4.9	2.67	-1.71	-2.58	1.04	2.69	1.05
NS(=O)(=O)c1ccc(-c2ccc3c(NC(=O)C4CC4)n[nH]c3c2)cc1	3.1	0.11	-0.04	1.09	-2.52	6.65	2.79	1.56	2.58	1
NS(=O)(=O)c1ccc(N/C=C2\C(=O)Nc3ccc4ncsc4c32)cc1	46.7	5.24	19.4	1.13	2.94	3.99	14.7	4.38	9.59	2.65
COc1cc(C=NNc2ncnc3c2cnn3Cc2ccccc2)ccc1O	3.75	-3.19	-2.62	-2.34	-2.56	-0.09	-4.3	-3.34	-3.33	-2.95
CCn1c(-c2nonc2N)nc2c(C#CCN)ncc(OCCCN)c21	4.32	-0.75	11.3	-0.97	4.75	1.05	-3.92	-2.42	-2.61	-0.29
Fc1ccc(-c2ncn(C3CCNCC3)c2-c2ccnc(Oc3ccccc3)n2)cc1	2.78	2.36	1.65	0.82	0.7	4.72	30.9	-1.52	4.5	-1.96
Cc1cc(-c2ccco2)cc(C)c1/C=C/c1cncc(-c2nn[nH]n2)c1	2.37	1.7	2.37	1.46	0.42	1.02	-0.59	1.01	1.56	0.62
NC(=O)c1sc(-n2cnc3cc(C(F)(F)F)ccc32)cc1OCc1ccccc1Br	1.3	2.93	3.05	2.48	1.1	1.1	-0.24	1.09	-0.28	0.61
CCn1c(-c2nonc2N)nc2c(C#CC(C)(C)O)ncc(OCC3CCNCC3)c21	44.7	24.4	73	2.77	5.17	4.15	4.34	-0.98	0.65	-1.19
COc1cc2c(cc1Nc1nc(Nc3ccsc3C(N)=O)c3cc[nH]c3n1)N(C(=O)CN(C)C)CCC2	25	92.3	95.5	59.4	91.2	-0.45	4.2	-0.49	5.86	–
COc1cccc(-n2ncc3c(N/N=C/c4ccncc4)ncnc32)c1	13.1	4.13	5.05	1.6	2.48	6.11	11.2	3.65	7.48	3.26
COc1cccc(COc2cc(-n3cnc4ccccc43)sc2C(N)=O)c1	1.53	-0.31	-0.86	0.72	-0.49	-2.17	-2.7	1.18	2.68	2.02
Nc1nonc1-c1nc2cnccc2n1C1CCCCC1	24.8	0.17	6.12	-1.12	-2.07	-1.01	-0.02	-2.65	-0.45	-2.61
CCn1c(-c2nonc2N)nc2c(C#CC(C)(C)O)nc(O[C@@H](CN)c3ccccc3)cc21	68	85.5	95.6	1.41	14.8	1.59	4.15	-0.58	7.01	-0.78
